Hits are enriched below; roughly 3% of the tested compounds scored in any of these assays.
USP1-UAF1 inh: Inhibitors of USP1/UAF1: Primary Screen. Ubiquitin carboxyl-terminal hydrolase 1 (Homo sapiens), O94782. actives 0.23% (n = 390,000). recombinant USP1/UAF1, Ub-Rhodamine cleavage fluorescence. Potency, µM (highest dose often 57.1 µM), for the others: at the top dose activity change, negative = inhibition, hits mostly inhibitors; note: % is set by controls: 0 for no effect and ±100 for the full control effect; nearly all actives have a fitted effect of over 60% in size
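1 nM enzyme complex + cpd, 15 min RT; start with Ub-Rho 150nM final; kinetic fluorescence ex 480/em 540, 6 reads q60 s. Buffer 50mM HEPES pH 7.8, 0.5mM EDTA, 0.1 mg/ml BSA, 1mM TCEP, 0.01% Tween-20.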
PTAP TSG101 blk: qHTS Assay for Iinhibitors of HIV-1 Budding by Blocking the Interaction of PTAP/TSG101; Tumor susceptibility gene 101 protein (Homo sapiens), Q99816; Fluorescence polarization, FITC-PTAP peptide / Tsg101 binding; Potency, µM (top dose mostly 115 µM), inactives show top-dose activity change, negative = inhibition, actives largely listed as inhibitors; 340,000 tested, under 10 active; AID 493005, 2010; active = well fitted inhibition curve with a large enough effect in the main read-out, with a control signal flat, not every such curve was filed as active; inconclusive = small, poorly fitted or top-dose-only effect, or effect the other way, or a change in a side signal; inactive = no such curve, though single readings can be large or run the other way; note: % of control where 0% means no effect
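Fluorescence anisotropy tracks displacement of a FITC-tagged PTAP peptide (50 nM) from the Tsg101 binding domain (10 uM), following a 20 min room-temperature incubation at pH 7.5.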
VDR inhibitor: Inhibitors of the vitamin D receptor (VDR): qHTS. Vitamin D3 receptor (Homo sapiens), P11473. VDR-SRC2-3 peptide fluorescence polarization, 2 h. Potency, µM, for inactives: max response, negative = inhibition, most hits filed as inhibitors. actives 0.93% (n = 400,000). AID 504847, 2011; note: % is set by controls: 0 for no effect and ±100 for the full control effect
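FP read-out; VDR + SRC2-3 coactivator peptide; 23 nl compound by pintool; 2 h RT incubation; reagents held at 4 deg C, protected from light.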
KAT2A inh: qHTS Assay for Inhibitors of GCN5L2 | GCN5L2 HAT assay, ThioGlo1 CoA-SH fluorescence | actives 0.21% (n = 390,000) | Potency, µM (titrated, usually from 58.9 µM), for inactives: at the highest dose activity change, negative = inhibition, most hits filed as inhibitors | Histone acetyltransferase KAT2A (Homo sapiens), Q92830; note: % is set by controls: 0 for no effect and ±100 for the full control effect
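Free CoA generated was detected with ThioGlo1 (50uM) fluorescence at Ex340nm/Em540nm, read immediately and after 20 min at room temperature. Enzyme, 20 nM in HEPES pH 7.5 buffer, saw compounds 15 min before adding 75uM H3(1-25) peptide and 70uM acetyl-CoA.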
PLK1 PBD block: qHTS for Inhibitors of PLK1-PDB (polo-like kinase 1 - polo-box domain): Primary Screen | Serine/threonine-protein kinase PLK1 (Homo sapiens), P53350 | Plk1 PBD binding of FITC phosphopeptide, fluorescence polarization | Potency, µM, for inactives: max response, negative = inhibition, actives largely listed as inhibitors | actives 2.8% (n = 360,000) | AID 720504, 2013; note: series mostly up to about 57 µM; % is set by controls: 0 for no effect and ±100 for the full control effect; nearly all actives have a fitted effect of over 65% in size
Target sequence (P53350 whole entry, looked up, the tested form may be a part): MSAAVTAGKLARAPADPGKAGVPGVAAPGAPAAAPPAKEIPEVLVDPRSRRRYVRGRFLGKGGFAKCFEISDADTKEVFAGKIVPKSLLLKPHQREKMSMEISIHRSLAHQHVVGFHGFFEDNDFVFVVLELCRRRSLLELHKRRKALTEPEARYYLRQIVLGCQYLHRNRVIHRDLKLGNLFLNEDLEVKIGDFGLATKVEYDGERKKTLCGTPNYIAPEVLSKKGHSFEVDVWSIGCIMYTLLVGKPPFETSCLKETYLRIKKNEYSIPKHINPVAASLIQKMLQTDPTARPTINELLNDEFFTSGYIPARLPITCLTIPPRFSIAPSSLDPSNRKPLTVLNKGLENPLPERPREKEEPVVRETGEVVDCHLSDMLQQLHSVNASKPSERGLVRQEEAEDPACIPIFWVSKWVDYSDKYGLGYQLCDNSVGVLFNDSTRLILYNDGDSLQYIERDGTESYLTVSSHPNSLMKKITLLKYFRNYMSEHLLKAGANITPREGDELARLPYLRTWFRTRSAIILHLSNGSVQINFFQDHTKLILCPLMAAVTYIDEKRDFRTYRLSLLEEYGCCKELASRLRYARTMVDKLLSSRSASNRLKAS
Numbers without * were called inactive; u = inconclusive; x = no result shown; ! = not active in a repeat; [ ] = another dose, or the depositor's remark. Unless noted, calls come from the whole dose curve; as a rule, active = well fitted curve in the direction sought with a large enough effect; inconclusive = small, poorly fitted or top-dose-only effect, or another doubt; inactive = no such curve, though single readings can be large; an effect the other way counts as inactive or inconclusive. Potency is the fitted concentration of half-maximal effect.

SMILES	USP1-UAF1 inh	PTAP TSG101 blk	VDR inhibitor	KAT2A inh	PLK1 PBD block
CCC(CC)C(C(=O)NCc1ccccc1)N1CCN(c2cccc(C)c2C)CC1 (stereo unspecified)	x	x	x	x	2%
CC[C@@]1(c2cccc(C)c2)C(=O)N(C(=O)OC)N1C(=O)OC	-29%	0%	u	1%	9.5µM*
COc1ccc(C2NC(=S)N3C(c4ccc(OC)cc4)NC(=S)N23)cc1 (stereo unspecified)	-10%	-1%	-13%	-19%	8.4µM*
O=C(NC(=S)Nc1cc(-c2nc3ccccc3[nH]2)ccc1Cl)c1ccc2c(c1)OCO2	-4%	2%	-17%	-13%	24µM*
O=C(CSc1nnnn1-c1cccc2c1CCCC2)N1CCOCC1	-7%	-17%	-5%	2%	-2%
O=C(NC1CCCCC1)C(c1ccccc1)N1CCc2ccccc21 (stereo unspecified)	-23%	-5%	-2%	-7%	-7%
CCC(=O)Nc1cccc(-c2nnc(SCC(=O)c3ccccc3)n2C)c1	-3%	-9%	-12%	-1%	27µM*
CCOc1cc(CNCCO)ccc1OCC(=O)NC(C)(C)C	-3%	0%	17%	0%	24µM*
Cc1ccc(S(=O)(=O)NCCc2sc3nc(-c4ccccc4)nn3c2C)cc1C	4%	x	12%	1%	x
CC(=O)C1=C(C)N=c2s/c(=C/c3ccc4c(c3)OCO4)c(=O)n2C1c1ccc(N(C)C)cc1 (stereo unspecified)	-15%	3%	32µM*	x	27µM*
CCCN1C=CC(=CC=C(C#N)C#N)C=C1	22µM*	u	-6%	-4%	76%
c1ccc2c(c1)ncn2Cc1nnc2sc(-c3ccc4c(c3)OCO4)nn12	-19%	-1%	-9%	-6%	19µM*
CCc1cccc(C)c1NC(=O)Cn1cnc2c1c(=O)n(C)c(=O)n2C	-8%	x	-2%	-8%	x
CS(=O)(=O)C1=NSC2=NC(=O)/C(=C\c3ccc(OS(=O)(=O)c4ccccc4)cc3)C(=N)N21	-16%	0%	35µM*	u	30µM*
N#Cc1ccc(NC(=O)Cn2cnc(S(=O)(=O)N3CCc4ccccc43)c2)cc1	-30%	-3%	15%	-1%	-3%
O=C1C(=O)N(CCS(=O)(=O)c2ccccc2)c2ccc(F)cc21	u	0%	0%	-15%	-1%
CCOC(=O)c1sc(NC(=O)CCN2CCN(C)CC2)c(C(=O)OCC)c1C	-14%	-7%	-21%	0%	-2%
COc1cccc(CNC(=O)C2CCN(C(=O)c3sccc3-n3cccc3)CC2)c1	u	x	-16%	-4%	x
CC(=O)OCC(NC(=O)C(C)NC(=O)OC(C)(C)C)C1OC(n2cc(F)c(=O)[nH]c2=O)C(OC(C)=O)C1OC(C)=O (stereo unspecified)	x	x	11%	x	x
CCOCCn1c(SCc2ccc(F)cc2)nc2c1c(=O)[nH]c(=O)n2C	-15%	-2%	-11%	-1%	-3%
O=C(NCCC1=CCCCC1)c1ccc2c(c1)N(Cc1ccc(Cl)cc1)C(=O)c1ccccc1S2(=O)=O	-27%	x	4%	-4%	x
O=C(CCN1C(=O)C2C3C=CC(C3)C2C1=O)NCCc1ccccc1 (stereo unspecified)	-17%	-4%	-10%	-27%	24µM*
CC(=O)N1CC23C=CC(CC2CC12CCCCCC2)O3 (stereo unspecified)	-8%	-11%	u	-3%	8.4µM*
O=C1CCC/C(=N/Nc2ccc(Cl)cc2)C1	-18%	-5%	u	-21%	30µM*
C/C(=N/NC(=O)CNC(=O)c1ccccc1F)c1ccc2c(c1)CCCC2	4%	2%	-5%	0%	8.4µM*
SMILES	USP1-UAF1 inh	PTAP TSG101 blk	VDR inhibitor	KAT2A inh	PLK1 PBD block
CCOC(=O)/C(C#N)=C1\CC2CCC1(C)C2(C)C (stereo unspecified)	5%	0%	79µM*	-16%	6µM*
CN1CCN(C2=C(Cl)C(=O)c3ccccc3C2=O)CC1	3.5µM*	-16%	50µM*	x	9.5µM*
O=C(O)c1ccc2c(=O)n(Cc3ccccc3)c(SCc3ccc([N+](=O)[O-])cc3)nc2c1	-18%	-7%	79µM*	1%	u
Cc1ccc(NC(=O)CSc2nc(=O)n(CCN3CCOCC3)c3c2CCC3)c(C)c1	u	x	-1%	-3%	x
COc1cc(C(=S)N2CCCCC2)ccc1O	-8%	-3%	-13%	-2%[0.501 µM]	u
CC(C)(C)c1ccc(C2=NC(=O)C(CC(=O)O)S2)cc1 (stereo unspecified)	-21%	-1%	25µM*	-17%	27µM*
O=[N+]([O-])c1ccc(Sc2ccccn2)nc1	-9%	-3%	4%	-3%	-6%
Cc1ccc2sc(C)[n+](CCCS(=O)(=O)[O-])c2c1	-3%	-7%	-28%	-2%	-19%
COc1ccc(NC(=O)CSc2nnc(-c3ccccc3C)n2N)cc1	-15%	4%	u	-1%	21µM*
Cc1ccc(C(NC(=O)N2CCOCC2)C(Cl)(Cl)Cl)cc1F (stereo unspecified)	-25%	-2%	-6%	0%	27µM*
O=c1c2ccccc2sn1-c1ccc(S(=O)(=O)N2CCCCC2)cc1	-13%	-2%	-6%	x	1.3µM*
CCCOC(=O)C1[C@H]2C(=O)N(CCCOC)C[C@]23C=C[C@H]1O3 (stereo partly specified)	3%	-7%	15%	-1%	-6%
Nc1ccc(O)cc1	x	x	79µM*	x	x
Cc1csc(=O)n1CC(=O)OCC(=O)Nc1ccc(F)c(F)c1F	8%	x	x	x	4%
Cc1cccc(CNc2ncnc3ccc(-c4ccoc4)cc23)c1	x	x	20µM*!	u	x
CCOC(=O)c1c(NC(=O)/C=C/C(=O)O)sc(C)c1-c1ccc(C)c(C)c1	-7%	-2%	u	-21%	u
O=C(C1CCC(CNc2nc(=S)[nH]c3ccccc23)CC1)N1CCN(c2ccc(F)cc2)CC1 (stereo unspecified)	-4%	-5%	8%	0%	21µM*
O=c1ccc(N=Nc2ccccc2)ccc1O	-8%	-6%	-4%	-1%	-20%
CCCCC[C@H](O)/C=C/C1C(=O)C=C[C@H]1C/C=C\CCCC(=O)OC (stereo partly specified)	u	-7%	25µM*	x	-16%
c1ccc(OCc2nn3c(-c4cccnc4)nnc3s2)cc1	-15%	-1%	-7%	-2%	-1%
CCc1ccc2[nH]c3nc(SCC(=O)NCC4CCCO4)nnc3c2c1 (stereo unspecified)	-17%	0%	-13%	-7%	-1%
COc1ccccc1C(=O)OCC(=O)NC12CC3CC(CC(C3)C1)C2	-8%	-3%	9%	2%	-3%
CCOc1cc(C2C3=C(CC(C)(C)CC3=O)OC3=C2C(=O)CC(C)(C)C3)cc([N+](=O)[O-])c1O	u	1%	5%	1%	34µM*
CCOc1nc(NC2CCCC2)nc(N2CCC(C)CC2)n1	-23%	-4%	79µM*	-25%	19µM*

Assay outcomes from PubChem BioAssay.
